Screens (PubChem)
Coupling enz – inhibits coupling enzyme system, counter-screen for aldolase hits | coupling enzyme system counterscreen, AmpLite Red fluorescence | activity change, negative = inhibition, % at 58.2 µM, hits read low | 290,000 tested, 0.67% active; in the data active = activity change below about -30%
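Fluorescence at 525 nm excitation and 598 nm emission measured inhibition of the coupled detection system without aldolase. Compounds (at 57.5 uM final) were preincubated 10 min at room temperature with coupling enzyme reagent before a 20 min substrate/AmpLite Red step.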
GALK inhibitor – galactokinase (human) inhibition | P51570 | Purified GALK, Kinase-Glo residual ATP luminescence | Potency, µM (doses to about 57.5 µM), for the others: at the top dose activity change, negative = inhibition, actives largely listed as inhibitors | 270,000 tested, 0.007% active; note: potency is the fitted concentration of half-maximal effect
Target sequence (P51570 whole entry, looked up): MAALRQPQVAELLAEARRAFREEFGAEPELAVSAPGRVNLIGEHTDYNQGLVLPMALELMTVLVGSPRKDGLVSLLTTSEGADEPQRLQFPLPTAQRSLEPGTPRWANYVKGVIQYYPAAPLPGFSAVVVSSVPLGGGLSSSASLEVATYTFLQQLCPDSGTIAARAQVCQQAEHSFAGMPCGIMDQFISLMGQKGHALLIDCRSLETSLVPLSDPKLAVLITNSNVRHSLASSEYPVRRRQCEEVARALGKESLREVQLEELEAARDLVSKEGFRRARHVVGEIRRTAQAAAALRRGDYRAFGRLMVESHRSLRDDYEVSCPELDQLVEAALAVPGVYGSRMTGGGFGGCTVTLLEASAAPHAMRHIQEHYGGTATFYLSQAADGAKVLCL
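Galactose (100 uM) and ATP (35 uM) were turned over by 5 nM GALK for 1 h at RT. Kinase-Glo Plus then converted the remaining ATP into a luminescent signal.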
rTrxR1 inhibitor – blocks rat thioredoxin reductase 1. O89049. recombinant rTrxR1, NADPH fluorescence consumption, selenite substrate. Potency, µM (highest dose often 114 µM), for the others: at the highest dose activity change, negative = inhibition, actives largely listed as inhibitors. 390,000 tested, 1% active. AID 588453; note: potency is the fitted concentration of half-maximal effect; nearly all actives have a fitted effect of over 65% in size
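Rat TrxR1 (90 nM in the dispensed reagent) was pre-reduced with 400 uM NADPH for 5 min at room temperature, then incubated with compound for 15 min. After 400 uM selenite was added, NADPH fluorescence (Ex 340/Em 450 nm) was followed for 8 min.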
USP1 inh – inhibitors of human USP1/UAF1 deubiquitinase; Potency, µM (doses to about 57.1 µM), for inactives: at the highest dose activity change, negative = inhibition, actives largely listed as inhibitors; recombinant USP1/UAF1, Ub-Rhodamine cleavage fluorescence; AID 743255; 390,000 tested, 0.23% active; note: potency is the fitted concentration of half-maximal effect; nearly all actives have a fitted effect of over 60% in size
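USP1/UAF1 complex at 1 nM was preincubated with compound for 15 min at room temperature, then Ub-Rho substrate (150nM final) was added. Fluorescence (480/540 nm) was read kinetically, 6 reads every 60 seconds.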
TrxR1 substrate – substrates of rat thioredoxin reductase 1. O89049. purified TrxR1 substrate turnover, NADPH consumption readout. Potency, µM (doses to about 114 µM), for inactives: at the top dose activity change, negative = substrate turnover. 390,000 tested, 0.01% active. AID 588456; note: potency is the fitted concentration of half-maximal effect; nearly all actives have a fitted effect of over 50% in size
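Rat TrxR1, dispensed at 90 nM, was prereduced with 400 uM NADPH (final) for 5 min at ~22 deg C, then incubated with compound 15 min before 400 uM selenite. A first-read NADPH fluorescence drop versus no-compound background flagged substrates.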
Numbers without * were called inactive; ? = inconclusive; . = not tested or not shown; [ ] = another dose, or the depositor's remark. In the library only some 1.5% were active in any assay of this set; here they are far more common. Unless noted, calls come from the whole dose curve; as a rule, active = well fitted curve in the direction sought with a large enough effect; inconclusive = small, poorly fitted or top-dose-only effect, or another doubt; inactive = no such curve, though single readings can be large; an effect the other way counts as inactive or inconclusive. % is set by controls: 0 for no effect and ±100 for the full control effect.

SMILES	Coupling enz	GALK inhibitor	rTrxR1 inhibitor	USP1 inh	TrxR1 substrate
Cc1cccc(CS(=O)(=O)c2ncc(Cl)c(C(=O)NCc3ccccc3)n2)c1	.	-6%	6.3µM*	-12%	-2%
S=c1[nH]c(=S)c2[nH]cnc2[nH]1	.	.	?	.	-4%
OC1OC[C@H](O)[C@@H](O)[C@@H]1O (stereo not given in full)	0	.	.	.	.
O=C(Nc1cccc(F)c1)/C(=C/c1ccco1)NC(=O)c1ccco1	.	-11%	45µM*	-13%	-17%
CC1=Nc2ccccc2/C1=C/c1ccc(N(C)C)cc1	.	.	16%	.	2%
CNC(=O)c1ccc2nc(-c3ccco3)c(-c3ccco3)nc2c1	.	.	4µM*	.	-5%
O=C(O)C#CC(=O)O	.	.	27%	.	8%
c1ccc(-c2nc3nonc3nc2-c2ccccc2)cc1	-37*	9%	1%	-27%	-1%
COc1ccc2c(c1)CCc1c(C(=O)N(C)c3ccccc3)noc1-2	-1	-1%	79µM*	-10%	-3%
CC(=O)c1ccccc1S(=O)(=O)N1CCN(c2nc(-c3cccs3)nc3ccccc23)CC1	.	.	0%	.	0%
COC(=O)C(NC(=O)COc1ccccc1)(Nc1nc2c(s1)CCCC2)C(F)(F)F (stereo not given)	-9	-3%	32µM*	-2%	-7%
COCCCN=C(c1ccco1)n1c(=S)nc(-c2ccco2)n(CCCOC)c1=S	-33*	0%	?	-25%	8%[57.1 µM]
CN(C)c1ccc(/C=C/c2c(F)cnc3ccccc23)cc1	.	.	3%	.	-1%
COc1ccccc1OCC(=O)N/N=C/C=C/c1ccc([N+](=O)[O-])o1	0	-2%	7.1µM*	-19%	-3%
COc1ccc(C(=O)/C=C/C(=O)N(Cc2ccc3c(c2)OCO3)C(C(=O)NC2CCCCC2)c2ccncc2)c(O)c1 (stereo not given)	-3	.	14%	-6%	1%
O=c1c2cc(N3CCOCC3)ccc2[nH]c(=S)n1Cc1ccco1	-28	1%	10µM*	-20%	4%[57.1 µM]
O=C(O)c1cccc(Cn2c(Cl)c(/C=N/Nc3ccccc3)sc2=O)c1	16	1%	8.9µM*	-15%	-8%
COc1ccc2nc(-c3ccco3)c(-c3ccco3)nc2c1	-32*	-4%	8.9µM*	-15%	28%
COc1ccccc1/C=C1\C=Cc2ccccc21	.	.	22µM*	.	-13%
COC(=O)C1=C(C(=O)OC)[C@@H]2N(C)c3ccccc3[C@@]23C[C@@H](CO)N(C(=O)c2ccco2)C3=N1	1	.	.	.	.
O=C(C1=C(O)C(=O)N(CCN2CCOCC2)C1c1cccc(O)c1)c1cc2ccccc2o1 (stereo not given)	11	-3%	50µM*	-6%	-3%
Cc1ccc(Nc2c(-c3ccc(C)s3)nc3cccc(C)n23)cc1	.	.	24%	.	55%
O=C1SCCN1N=Cc1ccc([N+](=O)[O-])o1	.	.	-57%[57.1 µM]	-24%	-3%[57.1 µM]
COc1cc(Cl)c(NC2=CC(=O)C(=O)c3ccccc32)c(OC)c1	.	.	8%	28µM*	-2%
O=S(=O)(NC(=S)NC1CCCCC1)c1ccc(Cl)cc1	14	1%	2.8µM*	-9%	2%
SMILES	Coupling enz	GALK inhibitor	rTrxR1 inhibitor	USP1 inh	TrxR1 substrate
C/C(CC(=O)Nc1ccccn1)=N\NC(=O)c1ccccc1	0	0%	.	.	.
Cc1cccc(Cn2cnc3c(cnn3C(C)(C)C)c2=O)c1	.	.	1%	.	-9%
Cc1ccc(S(=O)(=O)/C=C/C#N)cc1	1	.	0.95µM*	.	21%[57.1 µM]
Cc1ccc(C(=O)CC(C(=O)O)n2cncn2)cc1 (stereo not given)	-1	1%	8%[57.1 µM]	-14%	8%[57.1 µM]
O=C(NC1CC1)c1ccc2nc(-c3ccco3)c(-c3ccco3)nc2c1	.	.	2.5µM*	.	-2%
CCCCC1=CC2=C(c3ccco3)C(=O)C(C)(OC(=O)c3ccc(OC)cc3)C(=O)C2=CN1Cc1ccc(OC)cc1 (stereo not given)	0	-1%	.	.	.
Cn1c(/C=C/c2ccccc2)nc2ccccc2c1=O	-2	.	-13%	-3%	-3%
